# Data published in PubChem BioAssay (NCATS).
# Results filed as inconclusive are left out. Active and inactive are the calls of the source. The call rests on the fitted dose curve; in most records, active means well fitted curve in the direction sought with a large enough effect; inconclusive means small, poorly fitted or top-dose-only effect, or another doubt; inactive means no such curve, though single readings can be large; an effect the other way counts as inactive or inconclusive.
# Tested on: Zika virus NS2B-NS3 protease (linked construct)
# Assay: 384 well plate NINDS Rhodamine confirmatory qHTS for Zika virus inhibitors (AID 1347164);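 further: fluorescence from protease cleavage of Ac-LKRR-rhodamine 110 substrate; nearly all actives have a fitted effect of over 65% in size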; further: potency means the concentration at half of the fitted maximal effect;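 on activity change, negative = inhibition: top concentration of the series differs between compounds; plate controls were no-inhibitor control for no effect and no-enzyme control for full effect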
# Details: rhodamine-110 peptide substrate fluorescence; series mostly up to 100 µM; activity change, negative = inhibition: at the top concentration
# In short: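 Fluorescence read at ex 485 nm/em 538 nm, 25 min after adding 10 microM Ac-LKRR-Rd substrate at room temperature in the dark; signal normalized to no-enzyme and no-inhibitor controls. Enzyme final 5, 30 or 60 nM; compounds, ~15 min preincubation.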
SMILES,Potency,"activity change, negative = inhibition"
O=C1NC(=O)/C(=C/c2ccc(-c3ccc(F)cc3O)o2)S1,20 µM (active),
COc1ccc(Br)cc1S(=O)(=O)NC(=O)/C=C/c1ccccc1Cc1ccc2ccccc2c1,,-26.7% (inactive)
O=C(NOCC1CC1)c1cc(Br)c(F)c(F)c1Nc1ccc(I)cc1Cl,31.6 µM (active),
O=C(c1cc(O)c(O)c([N+](=O)[O-])c1)c1ccccc1F,0.398 µM (active),
CN(C)[C@@H]1C(=O)C(C(=O)NCN2CCCC2)=C(O)[C@@]2(O)C(=O)C3=C(O)c4c(O)cccc4[C@@](C)(O)C3C[C@@H]12 (stereo not given in full),44.7 µM (active),

# Target: Lysine-specific demethylase 5B (Homo sapiens) (UniProt Q9UGL1)
# Assay: Optimization screen for KDM5B Histone Demethylases FDH coupled qHTS against the LOPAC library (AID 1347166); further: 0% is about no effect
# Details: KDM5B demethylation, FDH-coupled NADH fluorescence (FDH is formaldehyde dehydrogenase); series mostly up to 57.5 µM; activity, negative = inhibition: at the top concentration
# In short: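 KDM5BDeltaAP (200nM final) in 50mM HEPES pH 7.5, 0.01% Tween-20 was preincubated with compound for 10 min at room temperature. A substrate mix of 12.5uM H3K4Me3, 25uM a-ketoglutarate, ascorbate, Fe2+, NAD+ and formaldehyde dehydrogenase was then added. NADH fluorescence (340/450 nm) was read initially and after 30 min.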
# Chain of Lysine-specific demethylase 5B (Homo sapiens) (Q9UGL1 whole entry, looked up): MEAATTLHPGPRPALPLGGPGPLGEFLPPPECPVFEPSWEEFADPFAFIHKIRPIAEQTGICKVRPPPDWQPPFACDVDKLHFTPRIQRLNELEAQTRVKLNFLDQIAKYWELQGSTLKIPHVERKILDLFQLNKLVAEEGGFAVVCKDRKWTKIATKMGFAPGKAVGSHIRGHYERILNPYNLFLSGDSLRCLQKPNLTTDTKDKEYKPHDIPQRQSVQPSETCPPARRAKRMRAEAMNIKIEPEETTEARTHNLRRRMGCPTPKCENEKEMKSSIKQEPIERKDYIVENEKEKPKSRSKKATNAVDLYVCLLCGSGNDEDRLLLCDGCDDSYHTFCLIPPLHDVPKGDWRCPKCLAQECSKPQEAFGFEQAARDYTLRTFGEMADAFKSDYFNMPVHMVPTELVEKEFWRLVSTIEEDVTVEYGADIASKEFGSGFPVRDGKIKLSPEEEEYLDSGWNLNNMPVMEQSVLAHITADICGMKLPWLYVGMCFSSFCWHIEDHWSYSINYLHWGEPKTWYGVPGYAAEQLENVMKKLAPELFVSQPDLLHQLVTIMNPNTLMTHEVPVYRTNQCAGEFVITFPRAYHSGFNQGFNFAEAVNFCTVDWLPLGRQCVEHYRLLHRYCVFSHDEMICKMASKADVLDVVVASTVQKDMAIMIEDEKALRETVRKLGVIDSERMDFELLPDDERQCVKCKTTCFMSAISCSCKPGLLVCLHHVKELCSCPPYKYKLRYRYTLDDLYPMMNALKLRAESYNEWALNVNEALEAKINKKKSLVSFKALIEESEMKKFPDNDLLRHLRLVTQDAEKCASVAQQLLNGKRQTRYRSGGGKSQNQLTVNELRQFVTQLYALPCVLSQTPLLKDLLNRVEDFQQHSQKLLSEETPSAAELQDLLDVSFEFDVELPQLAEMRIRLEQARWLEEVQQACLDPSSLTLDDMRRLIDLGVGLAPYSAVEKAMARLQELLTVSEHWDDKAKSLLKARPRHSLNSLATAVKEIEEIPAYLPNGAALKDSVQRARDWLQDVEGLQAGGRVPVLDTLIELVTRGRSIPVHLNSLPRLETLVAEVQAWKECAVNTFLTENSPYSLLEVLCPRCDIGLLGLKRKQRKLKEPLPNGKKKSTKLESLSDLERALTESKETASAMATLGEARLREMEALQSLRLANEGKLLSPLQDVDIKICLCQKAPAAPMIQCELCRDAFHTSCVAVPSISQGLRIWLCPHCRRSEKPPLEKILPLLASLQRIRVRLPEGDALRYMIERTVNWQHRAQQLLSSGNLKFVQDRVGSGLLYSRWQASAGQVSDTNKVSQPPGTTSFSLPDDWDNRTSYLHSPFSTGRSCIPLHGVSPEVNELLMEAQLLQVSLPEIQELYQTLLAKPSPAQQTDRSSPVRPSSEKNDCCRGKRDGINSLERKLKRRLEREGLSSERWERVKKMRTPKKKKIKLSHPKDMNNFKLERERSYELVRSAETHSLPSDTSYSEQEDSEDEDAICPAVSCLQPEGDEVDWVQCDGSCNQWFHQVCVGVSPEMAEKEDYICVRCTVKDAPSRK
row,SMILES,"activity, negative = inhibition"
1,COC(=O)c1c(C)[nH]c(C)c1C(=O)c1ccccc1Cc1ccccc1,-14.1% (inactive)
2,O=C(O)c1cc(=O)c2c(Cl)cc(Cl)cc2[nH]1,-24.8% (inactive)
3,O=C(c1ccc(Cl)cc1)N1CCN(c2ccc([N+](=O)[O-])c3ncccc23)CC1,-7.11% (inactive)
4,CCCCCC(O)c1cccc(OCc2ccc3ccccc3n2)c1 (stereo not given),-10.2% (inactive)
5,COc1ccccc1N1CCN(CCN(C(=O)c2ccc(I)cc2)c2ccccn2)CC1,-9.25% (inactive)
6,Cc1ccc(O)c(N=Nc2ccccc2)n1,-14.6% (inactive)
7,CCCCCCCCCCCCCCCCCC(=O)OC(CC(=O)O)C[N+](C)(C)C (stereo not given),-12.5% (inactive)
8,C#C[C@]1(O)CC[C@H]2[C@@H]3CCC4=Cc5oncc5CC4(C)[C@H]3CCC21C (stereo not given in full),-2.3% (inactive)
9,COc1cccc(C(=O)NCCN2CCN(c3ccc(Cl)cc3)CC2)c1,-6.43% (inactive)
10,NC(=S)c1ccc[n+]([C@@H]2O[C@@H](COP(=O)([O-])OP(=O)(O)OC[C@H]3O[C@@H](n4cnc5c(N)ncnc54)[C@H](OP(=O)(O)O)[C@@H]3O)C(O)C2O)c1 (stereo not given in full),-12.5% (inactive)
